High-throughput results as filed in PubChem BioAssay.
Luc counter: counter-screen: inhibitors of Kinase-Glo firefly luciferase; Q27757; Kinase-Glo luciferase, ATP luminescence, 8 min; Potency, µM (highest dose often 38.3 µM), for inactives: at the top dose activity change, negative = inhibition, usual class: inhibitors; 200,000 tested, 0.28% active; AID 1379; note: % is set by controls: 0 for no effect and ±100 for the full control effect; nearly all actives have a fitted effect of over 60% in size
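Luminescence was the read-out, taken after 8-minute incubation at ambient temperature. Luciferase turned over luciferin with 10 uM ATP in imidazole pH 7.2 buffer containing KCl, MgCl2, Tween 20 and BSA.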
NPC1 prom act: activates the NPC1 promoter; Huh7 NPC1 promoter luciferase reporter, 24 h; Potency, µM (doses to about 9.22 µM), for the others: at the top dose activation, actives largely listed as activators; 320,000 tested, 2.4% active; AID 485313; note: % of control where 0% means no effect; nearly all actives have a fitted effect of over 60% in size
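Compounds in DMSO were transferred onto Huh7 NPC1-luciferase reporter cells pre-incubated 2 h; after 24 h at 37 °C, Amplite reagent was dispensed and luminescence recorded 10 min later.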
Rab9 promoter act: activates the Rab9 promoter; Huh7 Rab9 promoter-luciferase reporter, luminescence, 24 h; Potency, µM (doses to about 9.22 µM), for inactives: at the top dose activation, negative = inhibition, usual class: activators; 320,000 tested, 2.8% active; AID 485297; note: % of control where 0% means no effect; nearly all actives have a fitted effect of over 60% in size
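Huh7 reporter line, Rab9 promoter upstream of luciferase. Compound exposure 24 h at 37 °C in reduced-serum medium with 10% FBS. Read-out: luminescence.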
ELG1 genotox: inducers of genotoxicity in HEK293T ELG1-luciferase cells; 330,000 tested, 1.3% active; HEK293T ELG1-luciferase reporter, luminescence, 16 h; Potency, µM (highest dose often 46 µM), inactives show top-dose activity change, positive = activation, hits mostly activators; note: % of control where 0% means no effect; nearly all actives have a fitted effect of over 60% in size
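Screening used a luciferase reporter fused to human ELG1 in HEK293T cells. Luminescence was read on a CCD plate imager after 16 hr exposure and 30 min ONE-Glo incubation.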
SMN2 splice enh: increases expression of the SMN2 splice variant | HEK293 SMN2-luciferase splicing reporter, luminescence, 30-36 h | 210,000 tested, 2.8% active | Potency, µM (highest dose often 46.1 µM), for the others: at the top dose activity change, positive = activation, usual class: activators; note: % of control where 0% means no effect; nearly all actives have a fitted effect of over 55% in size
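HEK293 cells carry an SMN2 […]–luciferase reporter in which exon 7 inclusion puts luciferase in frame. Cells were plated 10-12 h before compound addition, then incubated 30-36 h at 37C. ONE-Glo luminescence was read; sodium butyrate at 4.5 mM final served as control.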
FLuc modulator: firefly luciferase modulation, counter-screen for miR-21 project | P08659 | purified FLuc, Km substrates, luminescence inhibition | Potency, µM (doses to about 57.5 µM), inactives show top-dose activity change, negative = inhibition, actives largely listed as inhibitors | 360,000 tested, 6.9% active | AID 588342;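 note: plate controls were vehicle for no effect and reference inhibitor for full effect; nearly all actives have a fitted effect of over 55% in size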
Target sequence (P08659 whole entry, looked up): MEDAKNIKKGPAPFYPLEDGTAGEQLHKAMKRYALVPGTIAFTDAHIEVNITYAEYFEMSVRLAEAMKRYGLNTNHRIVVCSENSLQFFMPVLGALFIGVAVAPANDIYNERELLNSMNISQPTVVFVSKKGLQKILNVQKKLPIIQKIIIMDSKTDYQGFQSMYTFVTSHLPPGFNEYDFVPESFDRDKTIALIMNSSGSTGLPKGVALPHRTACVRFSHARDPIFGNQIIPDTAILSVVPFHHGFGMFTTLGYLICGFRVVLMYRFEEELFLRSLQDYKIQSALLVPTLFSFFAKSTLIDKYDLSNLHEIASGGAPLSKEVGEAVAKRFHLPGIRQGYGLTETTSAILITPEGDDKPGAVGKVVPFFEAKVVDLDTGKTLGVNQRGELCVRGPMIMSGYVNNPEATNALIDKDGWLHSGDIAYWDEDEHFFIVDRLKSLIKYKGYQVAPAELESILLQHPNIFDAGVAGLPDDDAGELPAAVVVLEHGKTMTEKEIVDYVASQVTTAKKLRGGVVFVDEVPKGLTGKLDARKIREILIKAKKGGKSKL
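Purified P. pyralis luciferase, 10 nM final, with Km-level 10 uM D-luciferin and 10 uM ATP in 50 mM Tris acetate pH 7.5, 10 mM Mg acetate, 0.01% Tween-20, 0.05% BSA; 6-point qHTS titration about 60 µM downward; luminescence read.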
* = called active by the depositor; ? = inconclusive; . = no result given. Only some compounds are listed: those with a hit (about 7.3% of all), similar ones and a draw of the others. Calls come from the whole dose curve; as a rule, active = well fitted curve in the direction sought with a large enough effect; inconclusive = small, poorly fitted or top-dose-only effect, or another doubt; inactive = no such curve, though single readings can be large; an effect the other way counts as inactive or inconclusive. Potency is the fitted concentration of half-maximal effect.

SMILES	Luc counter	NPC1 prom act	Rab9 promoter act	ELG1 genotox	SMN2 splice enh	FLuc modulator
Cc1ccc(-c2cn(-c3ccc(Cl)cc3)c(S(=O)(=O)CC(=O)Nc3ccccc3)n2)cc1	.	.	.	.	3.16µM*	?
O=C(CCc1nc2ccccc2c(=O)[nH]1)Nc1nnc(SCc2ccccc2F)s1	.	28.5%	?	?	.	19µM*
Cc1ccc(Nc2nc(NCc3ccco3)c3ccccc3n2)cc1	-1.4%	5.5%	0.2%	-16.3%	-75.8%	21.3µM*
COc1cc(-c2nc(-c3ccc(C)nc3OC)no2)cc(OC)c1OC	-1.9%	-2.4%	13.4%	-1.1%	9.2%	-0.9%
COC(=O)c1c(-c2cccc(C)c2)csc1NC(=O)C1CCCO1 (stereo unspecified)	1.5%	1.4%	3.5%	2.2%	-16.6%	?
CC(=O)Nc1cccc(NC(=O)c2c(-c3ccccc3Cl)noc2C)c1	-1.7%	-3.6%	-4.0%	-6.5%	.	3.8%
COc1cccc(C(=O)/C=C/Nc2ccc(S(=O)(=O)Nc3nc(C)cc(C)n3)cc2)c1	-0.6%	0.5%	-5.5%	3.2%	-13.1%	?
COC(=O)c1ccccc1	.	.	.	.	-4.7%	.
Cc1cc(N/N=C/c2cccc(Cl)c2)nc(-n2nc(C)cc2C)n1	.	0.9%	-1.3%	-10.9%	.	-19.1%
CCOC(=O)c1c(C)[nH]c(N=Nc2cccc(C)c2)c1C	-1.8%	1.78µM*	2.82µM*	2.51µM*	7.94µM*	7.57µM*
CCCC(=O)Nc1cccc(-c2nc3ccccc3o2)c1	1.1%	5.4%	10.2%	-0.9%	34.4%	?
CCOC(=O)C1CCN(C2=NC(=O)/C(=C/c3ccc(OC)c(OC)c3)S2)CC1	.	-1.7%	-6.3%	0.6%	.	?
O=C1N=C(N2CCCCC2)S/C1=C/C1=Cc2ccccc2OC1	1.0%	11.7%	19.9%	?	8.7%	2.39µM*
CCOC(=O)N1CCN(CCC(=O)Nc2ccc(Br)cc2)CC1	-1.8%	7.8%	-10.1%	-1.7%	-34.7%	-0.7%
O=C(Cc1ccc([N+](=O)[O-])cc1)NC1CCCCCC1	.	-0.6%	14.5%	-2.8%	.	-4.8%
COc1ccccc1Nc1nc(NCc2ccco2)c2ccccc2n1	.	2.2%	-14.4%	-10.3%	.	19µM*
CCC(C)(C(=O)NC1CCCCC1)N(C)C(=O)c1ccccn1 (stereo unspecified)	17.3%	2.4%	2.9%	-0.3%	2.7%	1.7%
COc1ccc(/C(N)=N/OC(=O)c2cccc([N+](=O)[O-])c2)cc1	-1.9%	10.8%	13.2%	?	?	19µM*
Cc1ccc(-c2cc(-c3cccc(F)c3)n[nH]2)c(O)c1	0.8%	?	3.98µM*	?	14.1µM*	?
O=C(NCCCN1CCOCC1)c1onc(CSc2nc3ccccc3[nH]2)c1C(=O)NCCCN1CCOCC1	.	-2.4%	-0.6%	2.6%	.	2.1%
COc1ccc(Nc2nc(-c3sc(N)nc3C)cs2)cc1	-3.8%	?	22.1%	?	17.5%	13.5µM*
O=C(NC(=S)Nc1cccnc1Cl)c1ccc(Cl)cc1	.	?	?	?	.	16.9µM*
CC1=NOC(=O)/C1=C\c1ccc(-c2ccc(Cl)cc2Cl)o1	-8.1%	-13.3%	-2.2%	-0.1%	-7.4%	5.36µM*
C/C(=N\Nc1nccnc1Cl)c1ccc(Br)cc1	.	?	16.6%	6.7%	.	?
Cc1ccc2oc(-c3cccc(NC(=O)C4CCCO4)c3)nc2c1 (stereo unspecified)	-1.9%	17.9%	17.8%	20.6µM*	12.6µM*	4.26µM*
COc1ccc(N=Nc2cc(-c3ccccc3)ccc2O)cc1	.	3.7%	0.4%	-2.3%	.	23.9µM*
CC(Oc1ccccc1F)C(=O)Nc1ccc(-c2nc3ccccc3s2)cc1 (stereo unspecified)	.	.	.	.	.	-6.6%
